The campaign covered roughly 5,500 compounds. About 2,000 (36%) were called active. Roughly 18% stayed inconclusive and do not appear here. No stated cut-off is given here; in the data, active means normalized growth mostly below about 0.91 (no sharp cut-off); inconclusive means no clear call, values can overlap the other calls; inactive means mostly above about 0.92. The list shows a part of the results.
Experiment: chemical genetic growth profiling, strain panel (AID 1159580);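 further: tested at 20 µM; growth read once vehicle control cultures reached saturation at 30 °C; 1 = growth at the plate median or of vehicle wells; lower values mean less growth of the strain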
Details: S. cerevisiae deletion strains, growth OD

Measured: normalized growth

COc1cc2nc(N(C)CCCNC(=O)C3CCCO3)nc(N)c2cc1OC (stereo not given)
inactive: locus YAL021C, strain ccr4, hits give low values 1.02 | locus YAL026C, strain drs2, hits give low values 1 | locus YAL030W, strain snc1, hits give low values 0.979 | locus YBL061C, strain skt5, hits give low values 0.986 | locus YBR009C, strain hhf1, hits give low values 1.01 | locus YBR021W, strain FUR4, hits give low values 0.994 | locus YBR023C, strain chs3, hits give low values 0.997 | locus YBR171W, strain sec66, hits give low values 0.988 | locus YBR229C, strain ROT2, hits give low values 1 | locus YBR231C, strain swc5, hits give low values 0.998 | locus YBR279W, strain paf1, hits give low values 0.993 | locus YCL011C, strain gbp2, hits give low values 0.993 | locus YCL016C, strain dcc1, hits give low values 1 | locus YCL029C, strain bik1, hits give low values 1.02 | locus YCL061C, strain MRC1, hits give low values 0.996 | locus YCL069W, strain vba3, hits give low values 0.993 | locus YCR088W, strain abp1, hits give low values 0.986 | locus YDL005C, strain med2, hits give low values 1 | locus YDL035C, strain GPR1, hits give low values 1.03 | locus YDL040C, strain nat1, hits give low values 0.993 | locus YDL074C, strain BRE1, hits give low values 1.03 | locus YDL101C, strain DUN1, hits give low values 1.01 | locus YDL185W, strain tfp1, hits give low values 1.02 | locus YDL192W, strain arf1, hits give low values 1.01 | locus YDR001C, strain nth1, hits give low values 0.997 | locus YDR069C, strain doa4, hits give low values 0.991 | locus YDR101C, strain arx1, hits give low values 1.01 | locus YDR137W, strain rgp1, hits give low values 1 | locus YDR159W, strain sac3, hits give low values 1.03 | locus YDR162C, strain NBP2, hits give low values 1.03 | locus YDR195W, strain ref2 0.972 | locus YDR297W, strain sur2, hits give low values 1 | locus YDR318W, strain mcm21, hits give low values 1.02 | locus YDR334W, strain swr1, hits give low values 0.999 | locus YDR335W, strain msn5, hits give low values 1 | locus YDR388W, hits give low values 0.999 | locus YDR392W, strain spt3, hits give low values 1.01 | locus YDR502C, strain sam2, hits give low values 1 | locus YEL003W, strain gim4, hits give low values 1 | locus YEL037C, strain rad23, hits give low values 0.998 | locus YEL061C, strain CIN8 (second series), hits give low values 0.986 | locus YEL061C, strain CIN8, hits give low values 1.01 | locus YER015W, strain faa2, hits give low values 0.995 | locus YER016W, strain bim1, hits give low values 0.998 | locus YER110C, hits give low values 1 | locus YER111C, strain swi4, hits give low values 0.987 | locus YER155C, strain BEM2 (second series), hits give low values 0.999 | locus YER155C, strain BEM2, hits give low values 0.998 | locus YER167W, strain BCK2, hits give low values 1.01 | locus YFR010W, strain ubp6, hits give low values 0.992 | locus YGL078C, strain dbp3, hits give low values 1 | locus YGL086W, strain mad1, hits give low values 1.01 | locus YGL167C, strain pmr1, hits give low values 0.995 | locus YGL173C, strain kem1, hits give low values 0.994 | locus YGL227W, strain vid30, hits give low values 0.986 | locus YGL240W, strain doc1, hits give low values 0.987 | locus YGL248W, strain PDE1, hits give low values 1.01 | locus YGL253W, strain hxk2, hits give low values 0.992 | locus YGR135W, strain pre9, hits give low values 0.998 | locus YGR252W, strain gcn5, hits give low values 0.95 | locus YHR013C, strain ard1, hits give low values 0.999 | locus YHR027C, strain rpn1, hits give low values 0.997 | locus YHR030C, strain SLT2, hits give low values 1.03 | locus YHR079C, strain IRE1 (second series), hits give low values 0.997 | locus YHR094C, strain hxt1, hits give low values 1 | locus YHR129C, strain ARP1, hits give low values 1.01 | locus YHR142W, strain chs7, hits give low values 0.979 | locus YHR200W, strain rpn10, hits give low values 1.01 | locus YIL066C, strain RNR3, hits give low values 1.04 | locus YIL073C, strain SPO22, hits give low values 1.03 | locus YIL125W, strain kgd1, hits give low values 1.01 | locus YIR030C, strain dcg1, hits give low values 0.995 | locus YJL092W, strain hpr5, hits give low values 0.995 | locus YJL095W, strain BCK1 (second series), hits give low values 0.994 | locus YJL095W, strain BCK1, hits give low values 1.03 | locus YJL115W, strain asf1, hits give low values 1 | locus YJL129C, strain trk1, hits give low values 1 | locus YJL134W, strain LCB3, hits give low values 1.02 | locus YJL154C, strain vps35, hits give low values 0.993 | locus YJL164C, strain tpk1, hits give low values 1 | locus YJL166W, strain qcr8, hits give low values 0.985 | locus YJL168C, strain set2, hits give low values 0.994 | locus YJL187C, strain SWE1 (second series), hits give low values 1.02 | locus YJL187C, strain SWE1, hits give low values 0.999 | locus YJR043C, strain POL32, hits give low values 1.03 | locus YJR075W, strain HOC1, hits give low values 1.01 | locus YKL009W, strain mrt4, hits give low values 1.01 | locus YKL068W, hits give low values 1.01 | locus YKL085W, strain MDH1 (second series), hits give low values 1.02 | locus YKL085W, strain MDH1, hits give low values 1.02 | locus YKL190W, strain CNB1, hits give low values 1.03 | locus YKR001C, strain vps1, hits give low values 1.01 | locus YKR026C, strain gcn3, hits give low values 0.995 | locus YKR091W, strain srl3, hits give low values 0.995 | locus YLL001W, strain dnm1, hits give low values 0.99 | locus YLL026W, hits give low values 0.992 | locus YLL041C, strain sdh2, hits give low values 0.998 | locus YLR027C, strain aat2, hits give low values 0.991 | locus YLR039C, strain RIC1, hits give low values 1.07 | locus YLR058C, strain SHM2, hits give low values 1.02 | locus YLR102C, strain apc9, hits give low values 1.01 | locus YLR221C, strain rsa3, hits give low values 0.998 | locus YLR258W, strain gsy2, hits give low values 0.994 | locus YLR262C, strain YPT6 (second series), hits give low values 0.981 | locus YLR262C, strain YPT6, hits give low values 1.07 | locus YLR268W, strain sec22, hits give low values 0.99 | locus YLR320W, strain mms22, hits give low values 1 | locus YLR330W, strain CHS5, hits give low values 1.02 | locus YLR342W, strain FKS1 (second series), hits give low values 1.03 | locus YLR342W, strain FKS1, hits give low values 0.995 | locus YLR357W, strain rsc2, hits give low values 0.984 | locus YLR370C, strain arc18, hits give low values 1.01 | locus YLR371W, strain rom2, hits give low values 1.02 | locus YLR384C, strain iki3, hits give low values 0.988 | locus YLR418C, strain cdc73, hits give low values 0.995 | locus YML016C, strain PPZ1, hits give low values 1.01 | locus YML032C, strain rad52, hits give low values 1 | locus YML120C, strain ndi1, hits give low values 0.998 | locus YML124C, strain tub3, hits give low values 0.997 | locus YMR058W, strain fet3, hits give low values 0.996 | locus YMR078C, strain ctf18, hits give low values 0.998 | locus YMR125W, strain sto1, hits give low values 0.995 | locus YMR129W, hits give low values 0.987 | locus YMR205C, strain PFK2, hits give low values 0.993 | locus YMR223W, strain ubp8, hits give low values 1.03 | locus YMR231W, strain pep5, hits give low values 1 | locus YMR307W, strain GAS1, hits give low values 1.02 | locus YNL067W, strain RPL9B, hits give low values 1.02 | locus YNL071W, strain lat1, hits give low values 1 | locus YNL209W, strain ssb2, hits give low values 0.996 | locus YNL233W, strain BNI4, hits give low values 1.02 | locus YNL248C, strain rpa49, hits give low values 0.982 | locus YNL250W, strain rad50, hits give low values 1.04 | locus YNL271C, strain bni1, hits give low values 1 | locus YNL298W, strain CLA4, hits give low values 1 | locus YNL307C, strain MCK1, hits give low values 1 | locus YNL322C, strain KRE1 (second series), hits give low values 0.985 | locus YNR049C, strain mso1, hits give low values 0.994 | locus YNR052C, strain pop2, hits give low values 0.995 | locus YOL012C, strain htz1 0.863 | locus YOL147C, strain pex11, hits give low values 1.01 | locus YOR001W, strain rrp6, hits give low values 1 | locus YOR061W, strain CKA2, hits give low values 1.02 | locus YOR069W, strain VPS5, hits give low values 1 | locus YOR070C, strain gyp1, hits give low values 0.998 | locus YOR080W, strain dia2, hits give low values 0.983 | locus YOR083W, strain WHI5, hits give low values 1 | locus YOR106W, strain vam3, hits give low values 1.01 | locus YOR136W, strain idh2, hits give low values 1 | locus YOR144C, strain elg1, hits give low values 0.999 | locus YOR184W, strain ser1, hits give low values 1.03 | locus YOR265W, strain rbl2, hits give low values 0.988 | locus YOR270C, strain vph1, hits give low values 1.03 | locus YOR290C, strain snf2, hits give low values 1.03 | locus YOR316C, strain cot1, hits give low values 0.999 | locus YPL051W, strain arl3, hits give low values 0.997 | locus YPL078C, strain atp4, hits give low values 0.988 | locus YPL106C, strain sse1, hits give low values 0.991 | locus YPL240C, strain hsp82, hits give low values 0.974 | locus YPL241C, strain CIN2, hits give low values 1.01 | locus YPR119W, strain clb2, hits give low values 0.991 | locus YPR141C, strain kar3, hits give low values 1.01 | locus YPR163C, strain tif3, hits give low values 1 | locus YPR167C, strain met16, hits give low values 1 | strain wtn01, hits give low values 0.998

Reference: PubChem BioAssay AID1159580 (chemical genetic matrix, 2015)
